Measurements as given in PubChem BioAssay (EPA / NIEHS).
Results filed as inconclusive are left out. The source made the active and inactive calls. How the source made its calls: active means hit-call score of the fitted dose curve at least 0.9, where 1 is the maximum; inconclusive means response in the unintended direction; inactive means score below 0.9.

molecular target: Nuclear receptor subfamily 4 group A member 2 (Homo sapiens) (UniProt P43354); experiment: ATG_NURR1_TRANS: Attagene TRANS-FACTORIAL HepG2 Assay for human Nuclear Receptor Related Protein 1 (NURR1) (AID 2282985); details: HepG2 Attagene TRANS reporter, mRNA readout
Protocol: ATG_TRANS is a cell-based, multiplexed-readout assay that uses HepG2, a human liver cell line, with measurements taken at 24 hours after chemical dosing in a 24-well plate.ATG_NURR1_TRANS is one of 30 assay component(s) measured or calculated from the ATG_TRANS assay. It is designed to make measurements of mRNA induction, a form of inducible reporter, as detected with fluorescence intensity signals by Reverse transcription polymerase chain reaction (RT-PCR) and Capillary electrophoresis technology.Data from the assay component ATG_NURR1_TRANS was analyzed into 1 assay endpoint. This assay endpoint, ATG_NURR1_TRANS, was analyzed in the positive analysis fitting direction relative to DMSO as the negative control and baseline of activity. Using a type of inducible reporter, measures of mRNA for gain-of-signal activity can be used to understand the reporter gene at the transcription factor-level as they relate to the gene NR4A2. Furthermore, this assay endpoint can be referred to as a primary readout, because this assay has produced multiple assay endpoints where this one serves a reporter gene function. To generalize the intended target to other relatable targets, this assay endpoint is annotated to the nuclear receptor intended target family, where the subfamily is orphan.
Human liver HepG2 cells are transiently transfected with multiple reporter transcription units (MRTUs) in 6-well plates using FuGene 6 reagent (Roche; 3 ml FuGene/1 mg DNA). The MRTU constructs are regulated by a cis-regulating element (promoter). […] A major difference between the CIS and TRANS system is that in CIS activities of endogenous TFs are measured, whereas the TRANS assay evaluates changes in activities of exogenous, chimeric NR-Gal4 proteins. […] At the end of 24 hour incubation, total RNA was isolated using TriZol reagent (Invitrogen). The isolated RNA is then reverse-transcribed using oligo(dT) primer and Mo-MLV reverse transcriptase (Invitrogen) with DNAse I (Ambion) treatment for 30 min. The one-tenth of the produced cDNA was amplified by PCR using Taq DNA polymerase (Invitrogen) and two reporter sequence-specific primers. The PCR products were fluorescently labeled by primer extension with 6-arboxyfluorescein (6-FAM) 5'-labeled reporter sequence-specific primer (2 min at 95 C, 20 s at 68 C and 10 min at 72 C) and these products were digested with 5U of HpaI (New England Biolabs) for 2h at 37 C. The fragments were purified using Qiaquick PCR columns (Qiagen), analyzed on an ABI 3130xL genetic analyzer (Applied Biosystems) with peak positions identified by using a set of X-rhodamine (ROX)-labeled MapMarker1000 molecular weight standards (BioVentures). The raw capillary electrophoresis data was processed using Attagraph software (Attagene).

Chain of Nuclear receptor subfamily 4 group A member 2 (Homo sapiens) (P43354 whole entry, looked up): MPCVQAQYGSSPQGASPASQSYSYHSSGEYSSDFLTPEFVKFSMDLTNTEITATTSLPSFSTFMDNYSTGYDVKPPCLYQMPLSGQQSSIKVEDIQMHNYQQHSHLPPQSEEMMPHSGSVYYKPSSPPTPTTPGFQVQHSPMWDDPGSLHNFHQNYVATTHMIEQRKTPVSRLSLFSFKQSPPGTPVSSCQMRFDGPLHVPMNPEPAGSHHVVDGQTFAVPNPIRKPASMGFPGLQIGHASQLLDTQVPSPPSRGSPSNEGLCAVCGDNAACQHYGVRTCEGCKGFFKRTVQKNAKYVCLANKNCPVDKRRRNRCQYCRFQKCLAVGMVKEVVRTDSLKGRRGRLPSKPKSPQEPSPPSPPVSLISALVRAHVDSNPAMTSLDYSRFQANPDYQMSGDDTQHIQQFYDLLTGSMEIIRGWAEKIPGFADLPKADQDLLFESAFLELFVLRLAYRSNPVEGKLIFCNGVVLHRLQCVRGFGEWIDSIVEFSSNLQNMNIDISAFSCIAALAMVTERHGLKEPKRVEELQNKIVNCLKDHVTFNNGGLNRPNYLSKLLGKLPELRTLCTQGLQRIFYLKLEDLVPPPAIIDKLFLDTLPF

| SMILES | outcome | AC50 |
| --- | --- | --- |
| Cc1ccc(C)c(S(=O)(=O)O)c1 | inactive | – |
| O=S(=O)(c1ccc(OCc2ccccc2)cc1)c1ccccc1O | – | 49.9 µM (active) |
| Clc1ccc(Nc2nnc(Cc3ccncc3)c3ccccc23)cc1 | – | 42 µM (active) |
| CC(C)(c1ccc(Oc2ccc(N)cc2)cc1)c1ccc(Oc2ccc(N)cc2)cc1 | – | 7.23 µM (active) |
| COc1ccccc1NC(=O)c1cc2ccccc2cc1O | inactive | – |
| CCCCCCCC(OC)OC | inactive | – |
| CC1CCC(CO)CC1 (stereo not given) | inactive | – |
| NC(C(F)(F)F)C(F)(F)F | inactive | – |
| CC(C)CCOCCC(C)C | inactive | – |
| CCCCCCCCCCCCCCCCCC[N+](C)(C)Cc1ccccc1 | inactive | – |
| C=COC(=O)C(C)(C)CCCCCC | inactive | – |
| CCOCCOCC | inactive | – |
| c1cc2cccc3c4cccc5cccc(c(c1)c23)c54 | inactive | – |
| FC(F)(F)N1C(F)(F)C(F)(F)OC(F)(F)C1(F)F | inactive | – |
| Oc1cc2ccccc2cc1O | inactive | – |
| CCCCC(CC)C(=O)O (stereo not given) | inactive | – |
| Cc1cc(C(C)(C)C)c(O)c(C(C)(C)C)c1 | – | 0.82 µM (active) |
| CCOC(C)=O | inactive | – |
| CCCCCCCCCCCC(=O)O | inactive | – |
| O=C(CC(=O)C(F)(F)C(F)(F)C(F)(F)F)c1cccs1 | inactive | – |

| SMILES | outcome | AC50 |
| --- | --- | --- |
| O=C(O)c1cccc(C(=O)O)n1 | inactive | – |
| O=C1c2ccccc2C(=O)c2c(O)c(O)cc(O)c21 | – | 47 µM (active) |
| Cc1[nH]nc2c1N=C(c1ccccc1Cl)c1cc([N+](=O)[O-])ccc1N2 | inactive | – |
| Cc1ccccc1OCC(=O)O | inactive | – |
| CCCCc1ccc2ccccc2c1S(=O)(=O)O | inactive | – |
| C/C=C/C(=O)C1=C(C)CCCC1(C)C | – | 152 µM (active) |
| COc1cccc(O)c1 | inactive | – |
| CCC(=O)C=Cc1ccc(OC)cc1 | inactive | – |
| O=C1OC(=O)c2cc(-c3ccc4c(c3)C(=O)OC4=O)ccc21 | inactive | – |
| CCN(CCC#N)c1ccccc1 | inactive | – |
| CCCCCCCCCCCCCC[n+]1ccccc1 | – | 9.84 µM (active) |
| NS(=O)(=O)O | inactive | – |
| COC(=O)C(F)(F)C(F)(F)C(F)(F)C(F)(F)C(F)(F)F | inactive | – |
| COC1=CC(=O)C[C@@H](C)[C@]12Oc1c(Cl)c(OC)cc(OC)c1C2=O | inactive | – |
| O=C(O)CCC(F)(F)C(F)(F)C(F)(F)C(F)(F)C(F)(F)C(F)(F)F | inactive | – |
| O=C1NS(=O)(=O)c2ccccc21 | inactive | – |
| NNc1nc(-c2ccc([N+](=O)[O-])cc2)cs1 | inactive | – |
| C=CC(F)(F)C(F)(F)C(F)(F)C(F)(F)F | inactive | – |
| C=CC(C)(CCC=C(C)C)OC(C)=O (stereo not given) | inactive | – |
| c1cnc2c(c1)ccc1cccnc12 | inactive | – |
